In PubChem BioAssay AID624330 (Southern Research Specialized Biocontainment Screening …, 2012):
In all, about 340,000 compounds went through this assay and about 2,100 (0.62%) were called active.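 How the source made its calls: active means first-screen hits whose inhibition reached a set limit at any dose in the follow-up dose series; inconclusive means inhibition above the set first-screen limit but never retested; inactive means the rest.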 The list is a sample of the results. Results with a measured potency or affinity are listed apart.

Molecular target: Rac GTPase-activating protein 1 (Homo sapiens) (UniProt Q9H0H5)
Sequence (Q9H0H5 whole entry, looked up): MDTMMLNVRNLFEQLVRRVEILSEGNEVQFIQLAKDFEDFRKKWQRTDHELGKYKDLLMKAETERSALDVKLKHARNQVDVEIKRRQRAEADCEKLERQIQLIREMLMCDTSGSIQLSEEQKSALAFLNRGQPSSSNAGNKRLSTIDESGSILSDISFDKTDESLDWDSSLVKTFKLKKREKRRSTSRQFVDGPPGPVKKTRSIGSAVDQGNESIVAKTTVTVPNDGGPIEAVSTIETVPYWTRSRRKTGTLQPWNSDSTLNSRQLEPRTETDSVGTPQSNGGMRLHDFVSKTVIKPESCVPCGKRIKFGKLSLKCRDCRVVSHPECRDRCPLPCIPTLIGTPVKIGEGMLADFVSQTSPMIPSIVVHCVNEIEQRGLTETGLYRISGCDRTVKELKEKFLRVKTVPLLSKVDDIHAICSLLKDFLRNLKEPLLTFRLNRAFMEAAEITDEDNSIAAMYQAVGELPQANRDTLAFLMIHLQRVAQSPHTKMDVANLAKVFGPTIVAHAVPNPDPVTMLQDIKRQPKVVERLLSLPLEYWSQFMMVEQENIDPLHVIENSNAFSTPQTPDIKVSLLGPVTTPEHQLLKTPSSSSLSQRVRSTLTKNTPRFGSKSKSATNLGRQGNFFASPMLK
Test: MgcRacGAP GTPase-activating activity inhibitors, confirmation, biochemical, ADP Hunter fluorescence, primary and confirmatory (AID 624330);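 further: fluorescence reports GDP produced by GAP-driven GTP hydrolysis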
Details: MgcRacGAP-stimulated Rac1 GTP hydrolysis, at 30 µM, hits give high values, GST-tagged Rac1 F28L mutant substrate

inhibition, inactive:
Cc1ccc(-c2cc(C(=O)N3CCCC3)c3ccccc3n2)s1 3.87%
CCCCn1c(N)c(N(CCOC)C(=O)CSc2ccc([N+](=O)[O-])cc2)c(=O)[nH]c1=O 9.47%
CC1CC1C(=O)OCC(=O)NNC(=O)c1ccc([N+](=O)[O-])cc1 (stereo unspecified) 2.78%
Cc1ccc(-c2cc(C(=O)N/N=C/c3c(C)nn(-c4ccccc4)c3C)n[nH]2)s1 3.04%
CC(C)NC(=O)N(C)C[C@H]1Oc2ccc(NS(=O)(=O)c3cn(C)cn3)cc2C(=O)N([C@H](C)CO)C[C@@H]1C 12.3%
Cc1cc(Br)ccc1NCc1ccccn1 23.4%
O=C(CN1CCN(S(=O)(=O)c2ccc(Br)cc2)CC1)Nc1ccc(F)cc1F 7.71%
CC1(C)CNc2cc([N+](=O)[O-])ccc2S1 9.53%
CC1(C)CC(=S)Nc2ccccc2S1 2.74%
CSc1ncccc1C(=O)NC1CCCc2c1cnn2-c1ccc(C)c(C)c1 (stereo unspecified) 3.32%
CCOc1cc(/C=N/n2cnnc2)cc(Br)c1O 14.1%
CCOc1cc(/C=N/n2c(C)nc3sc(C)c(C)c3c2=O)ccc1O 10%
CCOc1cc(/C=N/N=C/c2ccc(O)c(OCC)c2)ccc1O 9.66%
CCOc1cc(C=NN2CCCCCC2)ccc1O 30.4%
CN(C)c1nc(C(=O)O)nc(N2CCOCC2)n1 7.25%
CN(C(=O)c1ccc(NC(=O)Cc2ccc(NC(=O)C3CCCN(C(=O)C4CCCCC4)C3)cc2)cc1)C1CCCC1 (stereo unspecified) 9%
O=C(Nc1cccc(NS(=O)(=O)c2ccc(S(=O)(=O)NC3CC3)cc2)c1)c1ccccn1 11.8%
NC(=O)CSc1nnc(NC(=O)c2cccc(S(=O)(=O)N3CCCCC3)c2)s1 7.47%
Cc1c(Cl)cccc1NC(=S)NC1CCCC1 8.99%
CN(c1nc(-c2ccccc2)cs1)C1CCS(=O)(=O)C1 (stereo unspecified) 8.88%
Cc1cc(O)ccc1Nc1nc(-c2cccnc2)cs1 28.4%
c1csc(-c2csc(-c3cccs3)n2)c1 7.41%
Oc1ccc(Nc2nc(-c3cccs3)cs2)cc1 19.4%
c1ccc(-c2nc(-c3cccnc3)cs2)cc1 7.12%
Nc1nc(-c2cccs2)cs1 18.1%
CN(C(=O)c1ccco1)c1nc(-c2ccccc2)cs1 8.31%
CN(C(=O)c1cccnc1)c1nc(-c2ccccc2)cs1 0.25%
COc1cc(OC)c(C(=O)NCCCn2ccnc2)cc1OC 3.26%
O=C(Nc1cccnc1)c1ccco1 -3.68%
CC(=O)N(C)c1ccc(NC(=O)Cc2cccs2)cc1 -7.79%
COC(=O)Cn1c2c(c3cc(C)ccc31)CCCC2NC(C)c1ccccc1 (stereo unspecified) 12.5%
CCOc1ccc2nc(N3C(=O)C(O)=C(C(=O)c4ccco4)C3c3ccco3)sc2c1 (stereo unspecified) 10.3%
Cc1ccc2nc(N3C(=O)C(O)=C(C(=O)c4ccc(C)o4)C3c3ccco3)sc2c1 (stereo unspecified) 14.4%
CCN1CCN(C(c2cccnc2)c2c(NC(=O)c3ccco3)sc(C)c2C)CC1 (stereo unspecified) 3.07%
O=[N+]([O-])c1ccc(O)c(CNCc2ccccc2)c1 5.59%
Oc1ccc(N=Cc2ccc(OCc3ccccc3)cc2)cc1 9.78%
Oc1ccc(C=NC2CCCCC2)cc1 -1.9%
CC1CCCC(C)N1/N=C/c1ccc(O)cc1 (stereo unspecified) 21.4%
Oc1c(C=Nc2ccccc2)sc2ccccc12 6.75%
Cc1ccc(C(C(=O)NC2CCCCC2)N(Cc2ccco2)C(=O)Cc2c[nH]c3ccccc23)o1 (stereo unspecified) 9.31%
COc1cc(OC)cc(C(=O)NCCCN2CCOCC2)c1 5.65%
CCc1c(C)nc(SCC(=O)N2CCCCC2)[nH]c1=O 0.74%
O=C1c2ccccc2C(=O)N1CCCCSc1nnc(-c2ccc(OC(F)F)cc2)o1 -1.82%
CC(CNC(=O)Cn1ccc(N)nc1=O)c1ccccc1 (stereo unspecified) -5.59%
COc1cc(/C=C2/C(=N)N3N=C(CC(=O)N4CCOCC4)SC3=NC2=O)ccc1OCc1ccccc1 11.5%
Cc1ccc(/C=C2/C(=N)N3N=C(CC(=O)N4CCCC4)SC3=NC2=O)cc1 1.49%
Cc1ccc(/C=C2\C(=N)N3N=C(CC(=O)N4CCCCC4)SC3=NC2=O)cc1 7.03%
CCN(CC)c1ccc(/C=C2\C(=N)N3N=C(CC(=O)N4CCOCC4)SC3=NC2=O)cc1 5.98%
COc1ccc(/C=C2\C(=N)N3N=C(CC(=O)N4CCOCC4)SC3=NC2=O)cc1 5.52%
COc1cc(/C=C2/C(=N)N3C(=NC2=O)SN=C3S(C)(=O)=O)ccc1OS(=O)(=O)c1ccc(C)cc1 11.8%
CSc1ccc(/C=C2\C(=N)N3N=C(CC(=O)N4CCOCC4)SC3=NC2=O)cc1 -13.1%
COc1cc(/C=C2\C(=N)N3N=C(S(C)(=O)=O)SC3=NC2=O)ccc1OS(=O)(=O)c1ccc(C)cc1 23.8%
CCCc1nc(NC(=O)c2ccccc2)nc(NC(=O)c2ccccc2)n1 3.82%
Cc1nc(-c2ccccc2)cc(-c2ccccc2)n1 12.4%
CN1CCN(/N=C/c2ccc(Cl)c(Cl)c2)CC1 -7.71%
Cc1ccc(-c2nc3sc4c(c3c(=O)n2N)CC(C)(C)OC4)cc1 3.06%
CCO[C@H]1OC(C(=O)NC2CC2)=C[C@@H](c2ccc3c(c2)OCO3)[C@@H]1CCCO 6.42%
CCCCc1ccc(/C=C2\C(=O)ON=C2c2ccccc2)s1 2.22%
CSc1nc2sc3c(c2c(=O)n1C)CCC3 15.1%
O=C(O)c1ccccc1C(=O)Nc1ccc(Nc2ccc([N+](=O)[O-])cc2[N+](=O)[O-])cc1 15.6%
COc1ccccc1N1C(=O)C2C3CC(c4ccccc4)C(C3)C2C1=O (stereo unspecified) 7.95%
